ChEMBL document CHEMBL3433997, “St. Jude Leishmania screening dataset” (2016)

Columns and labels:
Assay type in all cases: functional
[1] = molecular target: Solute carrier family 2, facilitated glucose transporter member 1 (Homo sapiens) (UniProt P11166); experiment: ST_JUDE_LEISH: Cytotoxicity at 2uM final concentration against transgenic Leishmania Mexicana promastigotes LmGLUT1 that are glucose transport deficient and complemented with the human glucose transporter GLUT1. Activity is measured by DNA content using SYBR green in vitro
[2] = molecular target: Hexose transporter 1 (Plasmodium falciparum) (UniProt O97467); experiment: ST_JUDE_LEISH: Cytotoxicity at 2uM final concentration against transgenic Leishmania Mexicana promastigotes LmPfHT that are glucose transport deficient and complemented with the Plasmodium falciparum hexose transporter. Activity is measured by DNA content using SYBR green in vitro
[3] = molecular target: Glucose transporter (Leishmania mexicana) (UniProt O61059); experiment: ST_JUDE_LEISH: Cytotoxicity at 2uM final concentration against transgenic Leishmania Mexicana promastigotes LmGT2 that are glucose transport deficient and complemented with the L. Mexicana glucose transporter 2. Activity is measured by DNA content using SYBR green in vitro

Sequence of Solute carrier family 2, facilitated glucose transporter member 1 (Homo sapiens) (P11166 whole entry): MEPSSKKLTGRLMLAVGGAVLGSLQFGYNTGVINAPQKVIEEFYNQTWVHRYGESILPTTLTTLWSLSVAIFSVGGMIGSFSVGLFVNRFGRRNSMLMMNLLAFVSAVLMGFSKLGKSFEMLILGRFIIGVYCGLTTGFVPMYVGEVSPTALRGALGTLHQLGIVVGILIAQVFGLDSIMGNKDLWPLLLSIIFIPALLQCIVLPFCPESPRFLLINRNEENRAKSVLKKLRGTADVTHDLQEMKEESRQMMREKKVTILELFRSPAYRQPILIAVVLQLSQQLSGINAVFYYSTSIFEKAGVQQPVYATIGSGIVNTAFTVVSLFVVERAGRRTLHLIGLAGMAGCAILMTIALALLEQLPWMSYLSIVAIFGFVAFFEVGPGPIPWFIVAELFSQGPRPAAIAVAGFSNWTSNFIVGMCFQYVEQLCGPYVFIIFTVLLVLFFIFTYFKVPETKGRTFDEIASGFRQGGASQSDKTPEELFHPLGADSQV

Row | Structure (SMILES) | inhibition [1] [%] | inhibition [2] [%] | inhibition [3] [%]
1 | COc1ccc(C(=O)CCC(=O)N(CCSC(C)(C)C)Cc2ccc(-c3ccc(CNCCc4ccc(S(C)(=O)=O)cc4)cn3)cc2)cc1F | 10.4 | 9.03 | 7.07
2 | COc1ccc(-c2cnc3[nH]cc(-c4ccncc4)c3c2)cc1OC | 68.3 | 72.8 | 65.3
3 | O=C(NCCCCN1CCC(c2ccc3c(c2O)CCCC3)CC1)c1ccc(NC(=O)c2ccc(Cl)cc2)cc1 | 1.7 | 2.56 | 0.97
4 | CNc1cc(-c2ccc3ccnc(N)c3c2)nc(N)n1 | -1.76 | 0.35 | -3.58
5 | Cc1ccc(C)c(NC(=O)NCCNc2ccnc(Nc3ccc(F)cc3)n2)c1 | 17 | 13.1 | 6.47
6 | Cc1ccc(N)cc1-c1nc(NC2CC(C)(C)NC(C)(C)C2)nc2c1ccc(=O)n2-c1c(F)cccc1F | 0.73 | 1.28 | 2.03
7 | O=C(Nc1cccc(CN2CCCN(Cc3ccsc3)CC2)c1)c1cc2ccccc2s1 | 1.11 | 0.58 | -0.93
8 | O=C(Nc1cc(C(F)(F)F)cc(C(F)(F)F)c1)NC(CCCN1CCC2(CC1)OCc1ccccc12)c1ccc(Cl)c(Cl)c1 (stereo not drawn) | 3 | 5.93 | -0.66
9 | CCCn1c(Sc2ccc(C#N)c([N+](=O)[O-])c2)nnc1-c1ccc(Cl)cc1 | 2.12 | 3.28 | 2.23
10 | CCCCN1CC[C@@H](CCC(O)c2cc(OCCC)nc3ccc(OC)cc23)[C@@H](CC)C1 (stereo partly drawn) | -0.6 | -1.53 | -1.52
11 | CN(C)c1ccc(CN2CCC(CNC(=O)c3cc(-c4cccc(C(F)(F)F)c4)cs3)C2)cc1 (stereo not drawn) | 2.15 | 1.34 | 1.72
